# “And” between values parts separate entries of the source, which are not always exact repeats. Identical values can stand only once. Inconclusive results are not listed. A call without a number means that no potency is given here. Where a structure was tested more than once in an assay, its records may differ in their call. The source made the active and inactive calls. Unless noted, the call rests on the fitted dose curve; in most records, active means well fitted curve in the direction sought with a large enough effect in the repeat runs; inconclusive means weak or mixed curves; inactive means no such curve, though single readings can be large; an effect the other way counts as inactive or inconclusive.
# Tests used:
# [1] = qHTS assay to identify aromatase inhibitors - cell viability counter screen (AID 743084);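 further: cells stimulated with testosterone during compound exposure; nearly all actives have a fitted effect of over 55% in size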
# [2] = target: Aryl hydrocarbon receptor (Homo sapiens) (UniProt P35869); assay: qHTS assay to identify small molecule that activate the aryl hydrocarbon receptor (AhR) signaling pathway (AID 743085); further: nearly all actives have a fitted effect of over 15% in size; further: potency means the concentration at half of the fitted maximal effect;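 on activation: HG2L7.5c1 human HepG2 liver cells with stably integrated DRE-driven firefly reporter; series mostly up to about 70 µM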
# How it was run: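 Luminescence read-out: ONE-Glo reagent, 30 min at room temperature, in HG2L7.5c1 HepG2 reporter cells treated 24 h at 37C. Viability was measured beforehand by CellTiter-Fluor fluorescence after 30 min at 37C.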
# [3] = qHTS assay to identify small molecule that activate the aryl hydrocarbon receptor (AhR) signaling pathway - cell viability counter screen (AID 743086);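 further: HepG2 liver cells carrying the AhR DRE luciferase reporter; series mostly up to about 70 µM; nearly all actives have a fitted effect of over 45% in size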
# How it was run: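 HepG2-AhR-luc (HG2L7.5c1) cells, 4000/well, were preincubated 5 h at 37C, exposed to compound in qHTS format for 24 hr at 37C, then given CellTiter-Fluor for 30 min; viability was read as fluorescence in the reporter wells.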
# [4] = target: Peroxisome proliferator-activated receptor gamma (Homo sapiens) (UniProt P37231); assay: qHTS assay to identify small molecule agonists of the peroxisome proliferator-activated receptor gamma (PPARg) signaling pathway (AID 743094; active means well fitted activation curve with a large enough effect in the signal ratio in the repeat runs, not every such curve was filed as active; the % refers to the signal ratio)
# How it was run: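 Fluorescence-based beta-lactamase readout in HEK293H PPARg UAS-bla cells after 17 h compound exposure (37C) and 1 h B/G FRET substrate incubation at room temperature.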
# [5] = target: Peroxisome proliferator-activated receptor gamma (Homo sapiens) (UniProt P37231); assay: qHTS assay to identify small molecule antagonists of the peroxisome proliferator-activated receptor gamma (PPARg) signaling pathway (AID 743191; calls by dose curve; further: series mostly up to about 63 µM; nearly all actives have a fitted effect of over 30% in size)
# How it was run: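 GeneBLAzer PPARg UAS-bla HEK293H cells carrying a UAS-driven beta-lactamase reporter were plated at 3000 cells/well, preincubated 5 h at 37C, then given compound for 17 h at 37C; LiveBLAzer B/G FRET substrate was read after 1 h at room temperature.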
# [6] = qHTS assay to identify small molecule antagonists of the peroxisome proliferator-activated receptor gamma (PPARg) signaling pathway - cell viability counter screen (AID 743194); further: nearly all actives have a fitted effect of over 55% in size
# How it was run: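 PPARg-UAS-bla HEK293H cells were plated, rested 5 h at 37 C, then treated with compounds plus rosiglitazone (50 nM final) for 17 h at 37 C; viability was then read by CellTiter-Glo luminescence after 30 min at room temperature.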
# [7] = qHTS assay for small molecule agonists of the antioxidant response element (ARE) signaling pathway (AID 743202; active means well fitted activation curve with a large enough effect in the signal ratio in the repeat runs, not every such curve was filed as active; the % refers to the signal ratio; further: potency means the concentration at half of the fitted maximal effect)
# How it was run: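 Following a 16 h, 37 C exposure of reporter HepG2 cells (ARE-driven beta-lactamase, 2,000 cells/well) to compounds, FRET substrate was applied for 2 h at room temperature and fluorescence intensity recorded.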
# [8] = qHTS assay for small molecule agonists of the antioxidant response element (ARE) signaling pathway - cell viability counter screen (AID 743203; calls by dose curve; further: nearly all actives have a fitted effect of over 55% in size)
# How it was run: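 Parallel cytotoxicity read-out for the ARE-bla screen: HepG2 reporter cells, 16 hrs with compounds, then CellTiter-Glo luminescence.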
# [9] = qHTS assay for small molecule activators of the heat shock response signaling pathway - cell viability counter screen (AID 743209); further: nearly all actives have a fitted effect of over 50% in size
# How it was run: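 To flag cytotoxic compounds, HSE-bla HeLa cells plated at 1500 cells/well were dosed for 5 h at 37 C, followed by the reporter FRET read and then CellTiter-Glo, with luminescence recorded 30 min after reagent addition.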
# [10] = qHTS assay for small molecule activators of the heat shock response signaling pathway (AID 743210; active means well fitted activation curve with a large enough effect in the signal ratio in the repeat runs, with a control signal flat, not every such curve was filed as active; the % refers to the signal ratio; further: potency means the concentration at half of the fitted maximal effect; on activation: series mostly up to about 63 µM)
# How it was run: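 Heat shock element–beta-lactamase HeLa reporter cells; qHTS with compounds for 5 h at 37 C; detection by FRET substrate fluorescence after 2.5 h at RT.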
# [11] = qHTS assay to identify small molecule agonists of the peroxisome proliferator-activated receptor delta (PPARd) signaling pathway - cell viability counter screen (AID 743211); further: nearly all actives have a fitted effect of over 55% in size
# How it was run: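 Read-out: CellTiter-Glo luminescence, 30 min RT, measured in the same wells as the beta-lactamase reporter. Cells: GeneBLAzer PPAR delta UAS-bla HEK293H, 3000 cells/well, compound exposure 17 h at 37C.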
# [12] = target: Peroxisome proliferator-activated receptor delta (Homo sapiens) (UniProt Q03181); assay: qHTS assay to identify small molecule agonists of the peroxisome proliferator-activated receptor delta (PPARd) signaling pathway (AID 743212; calls by dose curve)
# How it was run: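 Beta-lactamase reporter read by fluorescence (LiveBLAzer B/G FRET, 2 h, room temperature). Test agents, in DMSO, incubated at 37 C with PPARd-bla HEK293H cells.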
# [13] = qHTS assay to identify small molecule antagonists of the peroxisome proliferator-activated receptor delta (PPARd) signaling pathway - cell viability counter screen (AID 743213); further: nearly all actives have a fitted effect of over 50% in size
# How it was run: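 CellTiter-Glo was added to PPARd-bla HEK293H wells following 17 h compound treatment in the presence of 300 nM L165041. Luminescence was recorded after 30 min at room temperature.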
# [14] = target: Peroxisome proliferator-activated receptor delta (Homo sapiens) (UniProt Q03181); assay: qHTS assay to identify small molecule antagonists of the peroxisome proliferator-activated receptor delta (PPARd) signaling pathway (AID 743215; active means well fitted inhibition curve with a large enough effect in the signal ratio in the repeat runs, not every such curve was filed as active; the % refers to the signal ratio;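 further: cells stimulated with agonist L165041 at 300 nM final during compound exposure; series mostly up to about 62 µM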)
# How it was run: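 Screen format: qHTS, antagonist mode. HEK293H PPARd-bla cells received compound and 300 nM L165041 (final), 17 h, 37 C. Beta-lactamase detected via FRET substrate fluorescence, 2 h, room temperature.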
# [15] = qHTS assay to identify small molecule agonists of the farnesoid-X-receptor (FXR) signaling pathway - cell viability counter screen (AID 743218); further: nearly all actives have a fitted effect of over 45% in size
# How it was run: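 Same-well cytotoxicity check on FXR-UAS-bla HEK 293T cells: 5 h attachment, 16 h compound at 37 C, CellTiter-Glo luminescence read at room temperature after 30 min.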
# [16] = qHTS assay to identify small molecule antagonists of the farnesoid-X-receptor (FXR) signaling pathway - cell viability counter screen (AID 743221; active means well fitted cell-killing curve with a large enough effect in the repeat runs, not every such curve was filed as active; further: nearly all actives have a fitted effect of over 50% in size)
# How it was run: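 HEK 293T FXR-bla cells, 5 h pre-incubation; compound + CDCA 50 uM final, 16 h, 37 C; beta-lactamase FRET read first, then CellTiter-Glo luminescence, 30 min RT.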
# [17] = target: Vitamin D3 receptor (Homo sapiens) (UniProt P11473); assay: qHTS assay to identify small molecule agonists of the vitamin D receptor (VDR) signaling pathway (AID 743222; calls by dose curve)
# How it was run: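 Using LiveBLAzer B/G FRET detection, agonism was scored in VDR-bla cells exposed overnight (16 h, 37C) to DMSO-dissolved compounds; substrate incubation was 2 h at room temperature.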
# [18] = target: Vitamin D3 receptor (Homo sapiens) (UniProt P11473); assay: qHTS assay to identify small molecule antagonists of the vitamin D receptor (VDR) signaling pathway (AID 743223; active means well fitted inhibition curve with a large enough effect in the signal ratio in the repeat runs, not every such curve was filed as active; the % refers to the signal ratio)
# How it was run: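 Beta-lactamase reporter read-out: FRET substrate fluorescence after 2 h at room temperature, following 16 h exposure of VDR-bla cells to test compound plus 3 nM (final) 1alpha,25-dihydroxyvitamin D3 agonist at 37C.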
# [19] = target: Bile acid receptor (Homo sapiens) (UniProt Q96RI1); assay: qHTS assay to identify small molecule antagonists of the farnesoid-X-receptor (FXR) signaling pathway (AID 743217; active means well fitted inhibition curve with a large enough effect in the signal ratio in the repeat runs, not every such curve was filed as active; the % refers to the signal ratio)
# How it was run: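 Quantitative HTS, beta-lactamase reporter format: FXR-UAS-bla HEK 293T cells co-treated 16 h at 37 °C with compounds and 50 uM final chenodeoxycholic acid, then read by B/G FRET fluorescence.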
# [20] = target: Bile acid receptor (Homo sapiens) (UniProt Q96RI1); assay: qHTS assay to identify small molecule agonists of the farnesoid-X-receptor (FXR) signaling pathway (AID 743220; active means well fitted activation curve with a large enough effect in the signal ratio in the repeat runs, not every such curve was filed as active; the % refers to the signal ratio)
# How it was run: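 FXR-UAS-bla HEK 293T cells carrying a UAS-driven beta-lactamase reporter were plated for 5 h at 37C/5% CO2, then exposed to DMSO-dissolved Tox21 10K compounds for 16 h at 37C. A LiveBLAzer B/G FRET substrate was loaded for 2 h at room temperature before fluorescence reading.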
# Chain of Bile acid receptor (Homo sapiens) (Q96RI1 whole entry, looked up): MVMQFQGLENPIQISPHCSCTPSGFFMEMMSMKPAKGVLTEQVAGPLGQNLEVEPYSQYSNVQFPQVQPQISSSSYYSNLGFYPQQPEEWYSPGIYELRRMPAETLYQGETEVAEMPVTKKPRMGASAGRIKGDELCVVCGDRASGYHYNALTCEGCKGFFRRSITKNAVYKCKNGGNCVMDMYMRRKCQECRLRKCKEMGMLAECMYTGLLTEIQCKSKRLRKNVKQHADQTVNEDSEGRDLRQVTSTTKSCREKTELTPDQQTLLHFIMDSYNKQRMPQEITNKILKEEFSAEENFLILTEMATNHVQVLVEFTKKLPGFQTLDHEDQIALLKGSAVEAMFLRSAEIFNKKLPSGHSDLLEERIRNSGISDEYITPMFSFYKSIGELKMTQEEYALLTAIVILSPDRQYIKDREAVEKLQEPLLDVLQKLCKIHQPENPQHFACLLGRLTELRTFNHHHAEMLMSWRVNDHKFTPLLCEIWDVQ
# Chain of Peroxisome proliferator-activated receptor gamma (Homo sapiens) (P37231 whole entry, looked up): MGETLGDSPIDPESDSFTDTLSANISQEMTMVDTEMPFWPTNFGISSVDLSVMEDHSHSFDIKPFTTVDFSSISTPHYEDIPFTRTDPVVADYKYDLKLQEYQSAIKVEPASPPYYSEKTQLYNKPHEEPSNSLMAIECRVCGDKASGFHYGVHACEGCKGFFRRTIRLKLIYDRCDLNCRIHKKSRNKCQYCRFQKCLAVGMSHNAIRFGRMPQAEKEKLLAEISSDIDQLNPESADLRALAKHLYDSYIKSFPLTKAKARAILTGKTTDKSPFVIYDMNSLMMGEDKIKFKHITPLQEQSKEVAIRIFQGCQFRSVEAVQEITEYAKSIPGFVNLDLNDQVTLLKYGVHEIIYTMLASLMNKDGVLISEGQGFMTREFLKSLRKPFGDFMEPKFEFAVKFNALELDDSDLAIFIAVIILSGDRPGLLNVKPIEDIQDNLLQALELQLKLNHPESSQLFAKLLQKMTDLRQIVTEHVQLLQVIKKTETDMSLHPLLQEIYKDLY
# Chain of Aryl hydrocarbon receptor (Homo sapiens) (P35869 whole entry, looked up): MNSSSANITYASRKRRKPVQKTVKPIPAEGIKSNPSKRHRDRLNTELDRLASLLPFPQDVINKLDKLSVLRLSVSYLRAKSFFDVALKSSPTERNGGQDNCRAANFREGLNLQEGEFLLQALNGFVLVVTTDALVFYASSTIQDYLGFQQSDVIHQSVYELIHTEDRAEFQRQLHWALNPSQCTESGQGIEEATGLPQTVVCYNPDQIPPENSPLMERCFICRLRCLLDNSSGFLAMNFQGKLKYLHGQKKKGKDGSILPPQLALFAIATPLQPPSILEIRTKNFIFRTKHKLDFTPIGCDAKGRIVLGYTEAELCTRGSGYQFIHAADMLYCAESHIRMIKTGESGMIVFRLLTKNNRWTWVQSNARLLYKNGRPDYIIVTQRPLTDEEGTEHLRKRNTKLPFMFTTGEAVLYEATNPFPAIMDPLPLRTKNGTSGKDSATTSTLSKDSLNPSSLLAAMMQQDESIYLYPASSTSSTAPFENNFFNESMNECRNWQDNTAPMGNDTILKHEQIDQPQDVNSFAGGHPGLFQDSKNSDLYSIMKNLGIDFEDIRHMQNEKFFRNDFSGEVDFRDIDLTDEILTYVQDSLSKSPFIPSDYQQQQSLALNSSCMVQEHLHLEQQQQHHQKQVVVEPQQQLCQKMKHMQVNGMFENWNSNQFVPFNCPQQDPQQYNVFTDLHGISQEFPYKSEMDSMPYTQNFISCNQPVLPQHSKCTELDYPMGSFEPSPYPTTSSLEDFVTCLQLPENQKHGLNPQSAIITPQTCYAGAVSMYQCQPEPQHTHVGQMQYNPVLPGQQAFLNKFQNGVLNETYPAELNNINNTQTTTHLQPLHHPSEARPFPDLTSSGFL
# Chain of Vitamin D3 receptor (Homo sapiens) (P11473 whole entry, looked up): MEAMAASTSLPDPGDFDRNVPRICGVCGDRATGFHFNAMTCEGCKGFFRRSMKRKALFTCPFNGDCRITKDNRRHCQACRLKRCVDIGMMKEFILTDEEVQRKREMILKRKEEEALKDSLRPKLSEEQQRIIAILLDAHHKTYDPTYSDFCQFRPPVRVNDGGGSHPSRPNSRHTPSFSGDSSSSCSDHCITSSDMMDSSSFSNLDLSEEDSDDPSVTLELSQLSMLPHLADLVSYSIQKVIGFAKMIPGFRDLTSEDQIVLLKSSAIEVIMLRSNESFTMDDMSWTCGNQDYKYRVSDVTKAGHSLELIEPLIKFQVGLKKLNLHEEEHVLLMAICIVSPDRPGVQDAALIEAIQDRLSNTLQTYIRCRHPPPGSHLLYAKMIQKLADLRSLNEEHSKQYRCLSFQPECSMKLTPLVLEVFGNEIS
# Chain of Peroxisome proliferator-activated receptor delta (Homo sapiens) (Q03181 whole entry, looked up): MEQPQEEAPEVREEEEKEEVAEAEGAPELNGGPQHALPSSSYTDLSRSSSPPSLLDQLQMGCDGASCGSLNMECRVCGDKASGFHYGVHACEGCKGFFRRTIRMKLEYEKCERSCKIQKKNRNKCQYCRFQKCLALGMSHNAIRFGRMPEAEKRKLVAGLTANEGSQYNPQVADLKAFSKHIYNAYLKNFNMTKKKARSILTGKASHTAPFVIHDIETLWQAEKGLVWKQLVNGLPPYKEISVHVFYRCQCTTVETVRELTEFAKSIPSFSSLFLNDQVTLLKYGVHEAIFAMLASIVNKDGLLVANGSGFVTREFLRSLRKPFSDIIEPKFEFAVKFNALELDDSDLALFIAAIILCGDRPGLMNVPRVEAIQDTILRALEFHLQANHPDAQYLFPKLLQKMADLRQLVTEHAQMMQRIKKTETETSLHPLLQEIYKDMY
SMILES,Potency [1],Potency [2],outcome [3],outcome [4],Potency [5],outcome [6],Potency [7],Potency [8],Potency [9],Potency [10],Potency [11],outcome [12],outcome [13],outcome [14],Potency [15],Potency [16],outcome [17],outcome [18],outcome [19],outcome [20]
N#Cc1cccc(C#N)c1,inactive,inactive,inactive,inactive,inactive,inactive,inactive,inactive,inactive,inactive,inactive,inactive,inactive,inactive,inactive,inactive,inactive,inactive,,
C=CCN=C=S,inactive,inactive,,inactive,inactive,inactive,inactive,inactive,inactive,inactive,inactive,inactive,inactive,inactive,inactive,inactive,inactive,inactive,inactive,inactive
CCOP(=S)(OCC)Oc1ccc([N+](=O)[O-])cc1,inactive,31 µM (active) and 10.6 µM (active),,inactive,inactive,inactive,inactive,inactive,inactive,inactive,inactive,inactive,inactive,inactive,inactive,inactive,,,,
CNC(=O)Oc1cccc2ccccc12,inactive,5.31 µM (active) and 54 µM (active) and 27.3 µM (active),inactive,,,inactive,,inactive,inactive,inactive,inactive,inactive,inactive,inactive,inactive,inactive,inactive,inactive,inactive,inactive
O=C/C=C/c1ccccc1,inactive,inactive,,inactive,inactive,inactive,inactive,inactive,inactive,inactive,inactive,inactive,inactive,inactive,inactive,inactive,inactive,inactive,,
O=[N+]([O-])c1ccc(Cl)c(Cl)c1,inactive,inactive,,inactive,inactive,inactive,inactive,inactive,inactive,inactive,inactive,inactive,inactive,inactive,inactive,inactive,inactive,inactive,inactive,inactive
CC12CC1(C)C(=O)N(c1cc(Cl)cc(Cl)c1)C2=O (stereo not given),inactive,27.2 µM (active) and inactive,inactive,inactive,,inactive,,inactive,inactive,inactive,inactive,inactive,inactive,,inactive,inactive,inactive,inactive,,
CN(C)C(=O)C(c1ccccc1)c1ccccc1,inactive,inactive,,inactive,inactive,inactive,inactive,inactive,inactive,inactive,inactive,inactive,inactive,,inactive,inactive,inactive,,,
O=C(O)Cc1ccccc1,inactive,inactive,,inactive,inactive,inactive,inactive,inactive,inactive,inactive,inactive,,inactive,,inactive,inactive,inactive,inactive,inactive,inactive
Nc1nc(N)nc(NC2CC2)n1,inactive,inactive,inactive,,,inactive,,inactive,inactive,inactive and 43.6 µM (active),inactive,inactive,inactive,inactive,inactive,inactive,,,inactive,inactive
Cc1ccc(O)c(C)c1,inactive,inactive,inactive,inactive,inactive,inactive,,inactive,inactive,inactive,inactive,inactive,inactive,inactive,inactive,inactive,,,,
COC(=O)Nc1cccc(OC(=O)Nc2cccc(C)c2)c1,inactive,27.3 µM (active) and 2.73 µM (active),inactive,inactive,,inactive,48.6 µM (active) and inactive,inactive,inactive,,inactive,inactive,inactive,inactive,inactive,inactive,,,inactive,inactive
Cc1cccc(C)c1N,inactive,inactive,,inactive,inactive,inactive,inactive,inactive,inactive,inactive,inactive,inactive,inactive,inactive,inactive,inactive,,,inactive,inactive
C[C@H]1C(=O)O[C@@H]2CCN3CC=C(COC(=O)[C@](C)(O)[C@]1(C)O)[C@H]23,inactive,inactive,,inactive,inactive,inactive,inactive,inactive,inactive,inactive,inactive,inactive,inactive,inactive,inactive,inactive,inactive,inactive,inactive,inactive
Cl/C=C/Cl,inactive,inactive,inactive,,,inactive,inactive,inactive,inactive,inactive,inactive,inactive,inactive,inactive,inactive,inactive,inactive,inactive,,

# From PubChem BioAssay (Tox21)
